Whole data set: some 16,000 sequences, median “rpm ratio (pull-down/input)” near 0.5, cut for the highest 2% near 5.5. The sample holds the highest values, similar sequences and a random draw of the others, so the mix is not that of the screen.

The target of the assay is T1, MBP-FoxP3dN (Mus musculus, UniProt Q99JB6 188-423).
T1 sequence: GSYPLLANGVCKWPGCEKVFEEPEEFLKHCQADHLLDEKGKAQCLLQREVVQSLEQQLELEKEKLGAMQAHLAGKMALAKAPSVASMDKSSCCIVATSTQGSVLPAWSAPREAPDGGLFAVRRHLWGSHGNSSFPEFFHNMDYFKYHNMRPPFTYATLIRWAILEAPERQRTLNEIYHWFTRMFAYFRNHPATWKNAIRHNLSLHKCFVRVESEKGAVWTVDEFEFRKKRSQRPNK
Description: PD-seq (MBP pull-down with sequencing); 20 mM Tris-HCl pH 7.5, 100 mM NaCl, 1.5 mM MgCl2, 0.4 uM protein, 0.1 uM dsDNA library, 30 min, room temperature, amylose pull-down; high values mean tight binding. Particulars: protein: recombinant; tags: His6-MBP; chain copies: 2; dsDNA, one strand shown. Put shortly:
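Mouse FoxP3 or FoxP1 fragment lacking the N-terminus, His6-MBP-tagged and expressed in E. coli, was incubated at 0.4 µM with 0.1 µM Klenow-filled degenerate double-stranded DNA library for 30 min at room temperature in Tris pH 7.5 buffer with NaCl and MgCl2. Complexes captured on amylose resin were washed three times and their DNA sequenced on Illumina. Binding is reads-per-million enrichment of pull-down over input, replicates pooled.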
On to “GATGATTGTTCTCCCAGCTGATGAATTGTGTTATTCGAGTAAACAAATTTTCCTAATCTTTCTGTTCAAGCGCCATCTAC”, for which the binding signal was 7.88 RPM ratio (pull-down/input).

Take “GATGATTGTTCTCCCAGCTGATGAATTTGATGAGTCGAGTAAACAAATTTTCCTAATCTTTCTGTTCAAGCGCCATCTAC”: the binding signal was 0.974 RPM ratio (pull-down/input).

Consider “GATGATTGTTCTCCCAGCTGATGAATTATTTTGCTCGAGTAAACAAATTTTCCTAATCTTTCTGTTCAAGCGCCATCTAC”, for which the binding signal is 0.946 RPM ratio (pull-down/input).

On to “GATGATTGTTCTCCCAGCTGATGAATTAGTCTTATCGAGTAAACAAATTTTCCTAATCTTTCTGTTCAAGCGCCATCTAC”, for which the binding signal was 0.725 RPM ratio (pull-down/input).

In the case of “GATGATTGTTCTCCCAGCTGATGAATTTGATTGATCGAGTAAACAAATTTTCCTAATCTTTCTGTTCAAGCGCCATCTAC”, the binding signal was 2.23 RPM ratio (pull-down/input).

Regarding “GATGATTGTTCTCCCAGCTGATGAATTGATTCAGTCGAGTAAACAAATTTTCCTAATCTTTCTGTTCAAGCGCCATCTAC”, the binding signal is 0.28 RPM ratio (pull-down/input).

With “GATGATTGTTCTCCCAGCTGATGAATTTGTGTTTTCGAGTAAACAAATTTTCCTAATCTTTCTGTTCAAGCGCCATCTAC”, the binding signal was 5.24 RPM ratio (pull-down/input).

In the case of “GATGATTGTTCTCCCAGCTGATGAATTACTATTATCGAGTAAACAAATTTTCCTAATCTTTCTGTTCAAGCGCCATCTAC”, the binding signal was 0.758 RPM ratio (pull-down/input).

For the sequence “GATGATTGTTCTCCCAGCTGATGAATTGTAGGCGTCGAGTAAACAAATTTTCCTAATCTTTCTGTTCAAGCGCCATCTAC”, the binding signal is 0.778 RPM ratio (pull-down/input).

Regarding “GATGATTGTTCTCCCAGCTGATGAATTACGCATTTCGAGTAAACAAATTTTCCTAATCTTTCTGTTCAAGCGCCATCTAC”, the binding signal was 6.65 RPM ratio (pull-down/input).

With “GATGATTGTTCTCCCAGCTGATGAATTCGCTGCATCGAGTAAACAAATTTTCCTAATCTTTCTGTTCAAGCGCCATCTAC”, the binding signal was 1.02 RPM ratio (pull-down/input).

Turning to “GATGATTGTTCTCCCAGCTGATGAATTTTTTGTGTCGAGTAAACAAATTTTCCTAATCTTTCTGTTCAAGCGCCATCTAC”, the binding signal is 0.531 RPM ratio (pull-down/input).

In the case of “GATGATTGTTCTCCCAGCTGATGAATTCTCAGCATCGAGTAAACAAATTTTCCTAATCTTTCTGTTCAAGCGCCATCTAC”, the binding signal was 0.635 RPM ratio (pull-down/input).

With “GATGATTGTTCTCCCAGCTGATGAATTCTTTTACTCGAGTAAACAAATTTTCCTAATCTTTCTGTTCAAGCGCCATCTAC”, the binding signal was 0.312 RPM ratio (pull-down/input).

Regarding “GATGATTGTTCTCCCAGCTGATGAATTCATTTGCTCGAGTAAACAAATTTTCCTAATCTTTCTGTTCAAGCGCCATCTAC”, the binding signal is 2.92 RPM ratio (pull-down/input).

Regarding “GATGATTGTTCTCCCAGCTGATGAATTCCGCAGATCGAGTAAACAAATTTTCCTAATCTTTCTGTTCAAGCGCCATCTAC”, the binding signal is 0.352 RPM ratio (pull-down/input).

In the case of “GATGATTGTTCTCCCAGCTGATGAATTGGAAGCCTCGAGTAAACAAATTTTCCTAATCTTTCTGTTCAAGCGCCATCTAC”, the binding signal is 0.359 RPM ratio (pull-down/input).

In the case of “GATGATTGTTCTCCCAGCTGATGAATTTTGTGTCTCGAGTAAACAAATTTTCCTAATCTTTCTGTTCAAGCGCCATCTAC”, the binding signal is 4.27 RPM ratio (pull-down/input).

For the sequence “GATGATTGTTCTCCCAGCTGATGAATTGCAACCATCGAGTAAACAAATTTTCCTAATCTTTCTGTTCAAGCGCCATCTAC”, the binding signal was 4.48 RPM ratio (pull-down/input).

For the sequence “GATGATTGTTCTCCCAGCTGATGAATTTCATAGGTCGAGTAAACAAATTTTCCTAATCTTTCTGTTCAAGCGCCATCTAC”, the binding signal was 0.343 RPM ratio (pull-down/input).

On to “GATGATTGTTCTCCCAGCTGATGAATTCGTGTTGTCGAGTAAACAAATTTTCCTAATCTTTCTGTTCAAGCGCCATCTAC”, for which the binding signal was 2.75 RPM ratio (pull-down/input).

On to “GATGATTGTTCTCCCAGCTGATGAATTAACTGTGTCGAGTAAACAAATTTTCCTAATCTTTCTGTTCAAGCGCCATCTAC”, for which the binding signal was 0.556 RPM ratio (pull-down/input).

As for “GATGATTGTTCTCCCAGCTGATGAATTCGTTTGTTCGAGTAAACAAATTTTCCTAATCTTTCTGTTCAAGCGCCATCTAC”, the binding signal was 5.83 RPM ratio (pull-down/input).

For “GATGATTGTTCTCCCAGCTGATGAATTACTTTCTTCGAGTAAACAAATTTTCCTAATCTTTCTGTTCAAGCGCCATCTAC”, the binding signal is 0.388 RPM ratio (pull-down/input).

With “GATGATTGTTCTCCCAGCTGATGAATTGTGTGCATCGAGTAAACAAATTTTCCTAATCTTTCTGTTCAAGCGCCATCTAC”, the binding signal is 2.8 RPM ratio (pull-down/input).

Take “GATGATTGTTCTCCCAGCTGATGAATTATCTGTATCGAGTAAACAAATTTTCCTAATCTTTCTGTTCAAGCGCCATCTAC”: the binding signal is 0.545 RPM ratio (pull-down/input).

In the case of “GATGATTGTTCTCCCAGCTGATGAATTACGCCTGTCGAGTAAACAAATTTTCCTAATCTTTCTGTTCAAGCGCCATCTAC”, the binding signal is 5.4 RPM ratio (pull-down/input).

Consider “GATGATTGTTCTCCCAGCTGATGAATTGCAACAATCGAGTAAACAAATTTTCCTAATCTTTCTGTTCAAGCGCCATCTAC”, for which the binding signal was 7.74 RPM ratio (pull-down/input).

As to “GATGATTGTTCTCCCAGCTGATGAATTAGCACTTTCGAGTAAACAAATTTTCCTAATCTTTCTGTTCAAGCGCCATCTAC”, the binding signal is 0.435 RPM ratio (pull-down/input).

Take “GATGATTGTTCTCCCAGCTGATGAATTGTCTCATTCGAGTAAACAAATTTTCCTAATCTTTCTGTTCAAGCGCCATCTAC”: the binding signal was 0.539 RPM ratio (pull-down/input).

Regarding “GATGATTGTTCTCCCAGCTGATGAATTCACCTTATCGAGTAAACAAATTTTCCTAATCTTTCTGTTCAAGCGCCATCTAC”, the binding signal is 0.363 RPM ratio (pull-down/input).

Regarding “GATGATTGTTCTCCCAGCTGATGAATTAAGCCATTCGAGTAAACAAATTTTCCTAATCTTTCTGTTCAAGCGCCATCTAC”, the binding signal is 4.08 RPM ratio (pull-down/input).

Take “GATGATTGTTCTCCCAGCTGATGAATTGTTGACATCGAGTAAACAAATTTTCCTAATCTTTCTGTTCAAGCGCCATCTAC”: the binding signal is 5.72 RPM ratio (pull-down/input).

Regarding “GATGATTGTTCTCCCAGCTGATGAATTCGGCATCTCGAGTAAACAAATTTTCCTAATCTTTCTGTTCAAGCGCCATCTAC”, the binding signal is 7.14 RPM ratio (pull-down/input).

(Values after article PMC12820563, “FoxP3 forms a head-to-head dimer in vivo and stabilizes its multimerization on adjacent microsatellites”.)
